# Screening results: PubChem, National Center for Advancing Translational Sciences (NCATS)
# This is one part of a sample in which hits are shown more often than they occur.
# Pf Dd2 growth = Plasmodium falciparum Dd2 growth inhibition | actives 4.3% (n = 120,000) | AID 1347417 | P. falciparum Dd2 growth, SYBR Green, 72 h | Potency, µM (doses to about 28.9 µM), for the others: top-dose activity, negative = inhibition, usual class: inhibitors; active = well fitted inhibition curve with a large enough effect;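 also: plate controls were DMSO vehicle for no effect and reference drug for full effect; nearly all actives have a fitted effect of over 65% in size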
#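 Infected erythrocytes (Dd2, 0.3% parasitemia, 2.5% hematocrit final) are added to compound in RPMI-1640/Albumax II medium, grown 72 h at 37C in low oxygen, then lysed with saponin/Triton-X containing SYBR Green and read by fluorescence.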
# * hit, by the source's call; i = inactive; [ ] = remark or other dose. Potency is read from the fitted curve at half-maximal effect.
SMILES,Pf Dd2 growth
O=c1[nH]c(C2CCCN(CC3CCCCC3)C2)nn1-c1ccccc1 (stereo not given),i
CC1=C[C@@H](CNC(=O)N2CCOCC2)[C@H](C(C)C)C[C@H]1Cc1nc2ccccc2[nH]1,-8%[44.1 µM]
Cc1cccc(-c2noc([C@@H]3Cc4nc[nH]c4CN3C(=O)Nc3cccc(C#N)c3)n2)c1,-27%[44.1 µM]
CCNc1ncc(CN2CCCC(CCc3cccc(C(F)(F)F)c3)C2)cn1 (stereo not given),7.9µM*
CC(C)n1cc2cc(C(=O)NCc3cccnc3)sc2c1,i
COCCNC(=O)Cc1ccc(N(Cc2ccc(C)cc2)C(=O)c2ccco2)cc1,5.6µM*
O=C(NC1CCCC1)c1c(OCC2CC2)cc(=O)n2c1CCOCC2,20%
O=C(NCCc1ccccc1)c1ccc2c(c1)N(Cc1ccc(F)cc1)C(=O)c1ccccc1S2,2%
COc1ccc(NC(=O)c2ccc3c(=O)n4nc(Nc5ccccc5C)sc4nc3c2)cc1Cl,-4%
COc1ccc(CNC(=O)c2cc3c(s2)CCN(C(C)=O)C3)cc1,i
CCCN(C(=O)c1nn(-c2ccc(OC)c(Cl)c2)c(=O)c2c1c1ccccc1n2C)c1ccccc1F,4%
O=C(c1cccc(Cl)c1)N1CCN(c2cc(-c3ccccc3)[nH]n2)CC1,i
Cc1cccc(-c2noc([C@@H]3Cc4nc[nH]c4CN3C(=O)CC(C)(C)CC(=O)O)n2)c1,i
O=S(=O)(c1cccc(F)c1)N1CCC(OC2CCN(Cc3ccccc3)CC2)CC1,2.8µM*
CCCOc1ccc(CNC(=O)c2c(OCC)cc(=O)n3c2CCCC3)cc1,-10%
COCC(=O)N[C@H]1C[C@@H](CO)N(Cc2ccccn2)C1,59%
Cc1cc(Nc2ccccc2Cl)n2nc(-c3ccco3)nc2n1,-28%
Cc1nc(N2CCN(C(=O)Cc3ccc(Cl)cc3)CC2)cc(C(F)(F)F)n1,4µM*
CCCCOc1cccc(C(=O)N2CCN(CCc3ccncc3)CC2)c1,-29%
Cc1ccc(CCNC(=O)c2ccc3c(Cl)c4c(nc3c2)CCCC4)cc1,-4%
CC(C)C[C@@H]1N[C@H](C(=O)O)Cc2cn(CC3CCC3)c3cccc1c23,i
Cc1cc(-c2ccc(C)c(S(=O)(=O)N3CCCC(C)C3)c2)on1 (stereo not given),28%
COc1ccccc1N1CCN([C@@H]2[C@H](O)[C@H](CO)O[C@@H]2CNC(=O)NC(C)C)CC1,-2%
Cc1nc(N2CCC(NC(=O)Cc3ccc(Cl)cc3)CC2)cc(C(F)(F)F)n1,i
C=CCn1ccn2cnc(-c3ccccc3)c2c1=O,i
SMILES,Pf Dd2 growth
Nc1nc(C2CC(O)C2)cc(N2CCc3sccc3C2)n1 (stereo not given),-25%
COCCOc1ccc(C(=O)N[C@@H]2CN(C(=O)Nc3ccccc3)CCC[C@H]2O)cc1,i
Cc1cc(C)cc(-n2c(SCC(=O)Nc3ccc4c(c3)OCO4)nc3c([nH]c4ccccc43)c2=O)c1,-16%
CC(C)CN(CC1CN(C(=O)Nc2cccc(Cl)c2)CCO1)C(=O)c1ccc(F)cc1 (stereo not given),i
COc1cccc(N2CC(C(=O)N3CCCC3)NC2=O)c1 (stereo not given),6%[44.1 µM]
O=C1CCN(S(=O)(=O)c2ccccc2)CCCN(C2CCOCC2)CCN1,-27%
Cc1ccc(CNC(=O)CCc2cn(Cc3ccc(C)cc3)c3ccccc23)cc1,-22%
CS(=O)(=O)N1CCCNCCNC(=O)CC1c1ccccc1 (stereo not given),i
COC(=O)N1CCn2c(nn(-c3ccc(C)cc3)c2=O)C1,-11%[44.1 µM]
CCOc1ccc(-c2nc(C3CC(=O)N(c4ccc(Cl)cc4)C3)no2)cc1OCC (stereo not given),2%
O=C1CCN(S(=O)(=O)c2ccccc2)CCCN(Cc2cccc3[nH]ccc23)CCN1,7.9µM*
CC1(C)[C@H]2CC[C@@H](CNC(=O)c3ccc(C(F)(F)F)cc3)[C@@H]1C2,10µM*
Cn1c(=O)c2c(-c3ccccc3Br)n(CCc3ccccc3)cc2n(C)c1=O,-20%
Cc1cc(Nc2cccc(C(F)(F)F)c2)nc2ccc(NC(=O)c3cccnc3)cc12,3.5µM*
CCC(C)NC(=O)CSc1c2c(nc3cc(Cl)ccc13)CCCC2 (stereo not given),-9%
COc1cccc(-c2cc(C3CCN(C(=O)Nc4ccc(F)cc4)CC3)[nH]n2)c1,5.6µM*
COCCC1(CO)CCCN(C(=O)CCc2c(C)noc2C)C1 (stereo not given),-5%
CCC(C)NC(=O)C(C)N1C(=O)COc2ccc(C(=O)COc3ccc(OC)cc3)cc21 (stereo not given),-28%
COc1ccccc1C(=O)N1CC[C@H]2COC(=O)N2c2cc(F)ccc2C1,1%[44.1 µM]
COc1ccc(-c2nn(-c3ccccc3)cc2CN2CCN(C)C(C)C2)c(F)c1 (stereo not given),11µM*
O=C(NCc1ccc(C(F)(F)F)cc1)C1CN(Cc2ccccc2)C(=O)N1 (stereo not given),-2%
O=C1N[C@H](Cc2ccc(O)cc2)C(=O)N2CC[C@H](NS(=O)(=O)c3ccc(Cl)cc3)C[C@@H]12,i
O=C(Nc1cccc(F)c1)N1Cc2[nH]cnc2C[C@H]1c1nc(-c2ccc(C(F)(F)F)cc2)no1,i
Cc1ccc(C(=O)CC2(O)C(=O)N(Cc3ccccc3)c3ccc(Br)cc32)cc1 (stereo not given),10µM*
